# In PubChem BioAssay:
# For part of these data: Measured potencies and affinities stand elsewhere. Calls of active or inactive are those of the source.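 How the source made its calls, unless noted: active means fitted half-maximal concentration within 10 nM to 100 µM, steepness 0.5 to 2, significant signal drop, low assay interference; inactive means the rest.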
# What was measured:
# [1] = biological target: Cell division control protein 42 homolog (Homo sapiens) (UniProt P60953); assay: activated mutant Cdc42 GTP-binding inhibitors, dose response, biochemical, multiplex bead flow cytometry, Bodipy-FL-GTP (AID 1333;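 active means fitted half-maximal concentration within the tested dose range, moderate curve steepness, a statistically real signal drop, and little compound fluorescence or tag-binding interference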); conditions: bead-based flow cytometry; series mostly up to 100 µM
# Sequence of Cell division control protein 42 homolog (Homo sapiens) (P60953 whole entry, looked up): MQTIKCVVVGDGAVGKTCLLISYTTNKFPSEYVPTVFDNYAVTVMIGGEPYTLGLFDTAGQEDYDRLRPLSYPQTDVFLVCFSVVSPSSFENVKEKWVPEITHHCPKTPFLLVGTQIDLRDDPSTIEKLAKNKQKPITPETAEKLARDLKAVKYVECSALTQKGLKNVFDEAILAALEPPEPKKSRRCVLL
# [2] = biological target: Cell division control protein 42 homolog (Homo sapiens) (UniProt P60953); assay: wildtype Cdc42 GTP-binding inhibitors, dose response, biochemical, multiplex bead flow cytometry, Bodipy-FL-GTP (AID 1334;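 active means fitted half-maximal concentration within the tested range, moderate curve steepness, significant signal drop, and little compound fluorescence or bead-linkage interference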); conditions: bead-based flow cytometry, Bodipy-FL-GTP binding to GST-Cdc42; at 100 µM (top of the series) unless noted
# [3] = biological target: GTPase HRas (Homo sapiens) (UniProt P01112); assay: inhibitors of GTP binding to wildtype Ras, dose response, biochemical, multiplex bead flow cytometry (AID 1335); conditions: bead-based flow cytometry, Bodipy-GTP binding to GST-Ras; at 100 µM (top of the series) unless noted
# Sequence of GTPase HRas (Homo sapiens) (P01112 whole entry, looked up): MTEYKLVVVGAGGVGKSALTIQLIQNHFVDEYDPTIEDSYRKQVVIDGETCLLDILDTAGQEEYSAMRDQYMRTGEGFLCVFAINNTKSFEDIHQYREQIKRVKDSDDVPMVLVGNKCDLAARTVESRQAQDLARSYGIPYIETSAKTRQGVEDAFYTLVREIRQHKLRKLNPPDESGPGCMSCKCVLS
# [4] = tested on: Ras-related protein Rab-7a (dog), GTP binding; assay: Rab7 GTP binding inhibitors, potency, dose response, biochemical, wildtype, multiplex bead flow cytometry (AID 1336; call rule not given here); conditions: bead-based flow cytometry, fluorescent GTP binding to Rab7; series mostly up to 100 µM
# [5] = biological target: Ras-related C3 botulinum toxin substrate 1 (Homo sapiens) (UniProt P63000); assay: wildtype Rac1 GTP binding inhibitors, dose response, biochemical, multiplex bead flow cytometry (AID 1340;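 active means dose curve with midpoint inside tested range, moderate steepness, plateau gap beyond fit error, low compound glow and bead-link interference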); conditions: GST-Rac1 beads, Bodipy-FL-GTP binding; at 100 µM (top of the series) unless noted
# [6] = biological target: GTPase HRas (Homo sapiens) (UniProt P01112); assay: activated Ras mutant GTP binding inhibitors, dose response, biochemical, multiplex bead flow cytometry (AID 1341;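 active means dose-response curve with midpoint inside the tested range, moderate steepness, significant amplitude and little compound fluorescence or bead-attachment interference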;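 further: GST-tagged constitutively activated Ras mutant immobilized on beads and multiplexed with other GTPases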); conditions: bead-based flow cytometry, Bodipy-FL-GTP binding; series mostly up to 100 µM
Compound,outcome [1],"fluorescence, percent of control (lower = inhibition) [2]","GTP binding, percent of control [3]",outcome [4],"GTP binding signal, raw median fluorescence (lower = inhibition) (MCF (arbitrary fluorescence units)) [5]",outcome [6]
CCN1CCN(c2nc3c(c(=O)n(C)c(=O)n3C)n2Cc2cccc3ccccc23)CC1,inactive,43.1%,92.2%,inactive,314,inactive
O=C(O)c1cccnc1SCc1cccc(F)c1,inactive,78.4%,92.9%,inactive,52.6,inactive
CCCCCOC(=O)c1ccccc1C(=O)O,inactive,134%,220%,inactive,275,inactive
Cc1ccc(C(=O)c2ccccc2C(=O)O)cc1,inactive,67.4%,89.9%,inactive,38.5,inactive
O=C(Nc1nccs1)c1ccc(-c2cccc([N+](=O)[O-])c2)o1,inactive,31.6%,72.4%,inactive,181,inactive
COCCN(C(=S)Nc1cc(C)ccc1C)C(C)c1cccnc1 (configuration not stated),inactive,52.6%,63.7%,inactive,212,inactive
Cn1c(N/N=C/c2ccccc2)nc2sc3c(c2c1=O)CCC3,inactive,71.9%,117%,inactive,123,inactive
COc1ccc(NC(=O)c2cc3nc(-c4ccccc4)cc(C)n3n2)cc1OC,inactive,33.2%,76.8%,inactive,218,inactive
COc1ccccc1CNCc1sc(C(=O)O)cc1C,inactive,61.8%,85.7%,inactive,35.2,inactive
CCN(CC)c1ccc(/C=C/C(=O)c2ccc(Br)cc2)cc1,inactive,312%,319%,inactive,0,inactive
CCc1c(C)nc2c(C#N)c[nH]n2c1=O,inactive,39%,54.3%,inactive,114,inactive
O=C(NCc1ccc(F)cc1)C(c1ccccc1)N(CC1CCCO1)C(=O)Cn1nnc2ccccc21 (configuration not stated),inactive,53.6%,70.1%,inactive,0,inactive
Cc1cc(OCc2ccc(C(=O)O)o2)ccc1Cl,inactive,57.7%,85.2%,inactive,31.8,inactive
O=C(O)c1cn(CCOc2ccccc2Cl)c2ccccc12,inactive,99.8%,110%,inactive,86,inactive
Cc1ccccc1OCCn1c(C)c(C(=O)O)c2ccccc21,inactive,61.5%,205%,inactive,64.3,inactive
Nc1nc(N)c2sc3nc4c(cc3c2n1)CCC4,inactive,89.1%,126%,inactive,136,inactive
CC(C)(C)CC(=O)NC(=S)NCc1ccco1,inactive,41.6%,90.5%,inactive,312,inactive
CCCCCCCCSc1nnc2[nH]c(=O)cc(N)n12,inactive,33.4%,79.8%,inactive,241,inactive
COc1ccc(OC)c(CCNCc2ccc(C(=O)O)s2)c1,inactive,58.4%,82.2%,inactive,35.9,inactive

Compound,outcome [1],"fluorescence, percent of control (lower = inhibition) [2]","GTP binding, percent of control [3]",outcome [4],"GTP binding signal, raw median fluorescence (lower = inhibition) (MCF (arbitrary fluorescence units)) [5]",outcome [6]
COc1ccc(-c2cc(=O)c(C(=O)c3ccc(C)cc3)n[nH]2)cc1,inactive,35.8%,80.8%,inactive,317,inactive
Cc1c(NC(=O)CCN2C(=O)c3ccccc3C2=O)c(=O)n(-c2ccccc2)n1C,inactive,42.1%,90.3%,inactive,322,inactive
Cc1cc(C)n2nc(SCCOc3ccc(F)cc3)nc2n1,inactive,42.7%,78.4%,inactive,166,inactive
C=CCSc1nc(N)c(C#N)c(-c2ccc(C)cc2)c1C#N,inactive,35%,83.1%,inactive,262,inactive
COc1ccc(/C=C(/C#N)C(=O)Nc2ccc(O)cc2)cc1C(=O)O,inactive,29.4%,74.4%,inactive,177,inactive
O=C(O)c1cccc(Oc2ccc([N+](=O)[O-])cc2)c1,inactive,62.7%,61.7%,inactive,0,inactive
O=C(CSc1ccc2nnc(-c3ccncc3)n2n1)Nc1nccs1,inactive,30.7%,69.4%,inactive,174,inactive
O=C(O)c1ccccc1C(=O)OCc1ccc(F)cc1F,inactive,89.8%,106%,inactive,72.5,inactive
O=C(C#Cc1ccccc1F)c1ccc([N+](=O)[O-])cc1,inactive,49.8%,179%,inactive,104,inactive
O=C(Nc1nc(-c2cccs2)cs1)c1cc2ccccc2oc1=O,inactive,51.8%,130%,inactive,141,inactive
CCCCCCNc1cc2n(c(=O)n1)CCc1cc(OC)c(OC)cc1-2,inactive,44.7%,104%,inactive,128,inactive
COc1ccccc1OCCn1cc(C(=O)O)c2cccc(Cl)c21,inactive,53.4%,199%,inactive,56.2,inactive
CCNC(=S)N(Cc1cccs1)Cc1cc2cc(OCC)ccc2[nH]c1=O,inactive,45%,66%,inactive,0,inactive
O=C(O)c1ccc(CNCc2cccc(Cl)c2)s1,inactive,61.3%,85.1%,inactive,32.6,inactive
Cc1cc(/C=C2\SC(=S)N(Cc3ccco3)C2=O)c(C)n1-c1cccnc1,inactive,137%,95.2%,inactive,209,inactive
CCn1cc(C(=O)OCC(=O)c2cc(C)n(-c3cccc(C(F)(F)F)c3)c2C)c(=O)c2ccc(C)nc21,inactive,37.1%,57.8%,inactive,137,inactive
O=C(O)c1ccc(/C=N/NC(=O)c2cc(-c3ccc4c5c(cccc35)CC4)n[nH]2)cc1,inactive,28.2%,71.2%,inactive,151,inactive
COc1ccc(CN2CCN(CCc3ccccc3)C(CCO)C2)c(O)c1 (configuration not stated),inactive,40.6%,82.3%,inactive,265,inactive
COc1cccc(CNCc2sc(C(=O)O)cc2C)c1OC,inactive,61.7%,80.7%,inactive,35,inactive

Compound,outcome [1],"fluorescence, percent of control (lower = inhibition) [2]","GTP binding, percent of control [3]",outcome [4],"GTP binding signal, raw median fluorescence (lower = inhibition) (MCF (arbitrary fluorescence units)) [5]",outcome [6]
CCOc1ccc2ccccc2c1/C=N/n1cncn1,inactive,86.7%,156%,inactive,179,inactive
Cc1ccc(-c2nnc3c4ccccc4c(C)nn23)cc1S(=O)(=O)N1CCN(CCO)CC1,inactive,38.3%,86.6%,inactive,238,inactive
Cc1ccc(C)c(N2CCN(C(=O)CN(C)S(=O)(=O)c3ccc4c(c3)CCC(=O)N4)CC2)c1,inactive,41.8%,65.9%,inactive,156,inactive
O=C(O)c1cccc(NCc2ccc3c(c2)OCO3)c1,inactive,64.9%,88.8%,inactive,41.9,inactive
COc1ccccc1OCc1cccc(C(=O)O)c1,inactive,64.9%,92.8%,inactive,42,inactive
Cc1ccc(/C=C/C(=O)c2ccccc(=O)c2O)cc1C,inactive,37.3%,81.8%,inactive,245,inactive
COc1cc(/C=N/NC(=O)CSc2n[nH]c(=O)[nH]c2=O)cc(OC)c1O,inactive,36%,78.9%,inactive,178,inactive
CC(C)(C)C(=O)C#Cc1ccccc1,inactive,53.5%,203%,inactive,55.8,inactive
Cc1noc(/C=C/c2ccc(-c3ccccc3Cl)o2)c1[N+](=O)[O-],inactive,125%,171%,inactive,199,inactive
CCCC(=O)c1ccc(N2CCOCC2)c(F)c1,inactive,48.4%,65.7%,inactive,212,inactive
CCCCCn1nc(C(=O)OCC(=O)c2c(N)n(C)c(=O)n(C)c2=O)c2ccccc2c1=O,inactive,34%,79.6%,inactive,232,inactive
COc1cc(/C=C2\SC(c3ccccc3)=NC2=O)cc(Cl)c1O,inactive,26.3%,71%,inactive,190,inactive
CCCCNc1nc(=S)[nH]c2cc(OC)c(OC)cc12,inactive,37.9%,47.8%,inactive,110,inactive
CCOC(=O)N1CCC(NC(=O)c2ccc3nc4ccccc4c(=O)n3c2)CC1,inactive,97.6%,122%,inactive,152,inactive
Cc1sc2nc3c(SC(C)C(=O)O)cc(C(=O)c4ccccc4O)cn3c(=O)c2c1C (configuration not stated),inactive,29.3%,72.1%,inactive,186,inactive
Cc1ccc(NC(=S)NNC(=O)c2cn(C)nc2C)cc1,inactive,83.7%,166%,inactive,180,inactive
Cc1sc2ncnc(N/N=C/c3ccc(O)cc3)c2c1C,inactive,27.2%,64.8%,inactive,312,inactive
CC1Cc2ccccc2N1S(=O)(=O)c1cccc(C(=O)NCCCO)c1 (configuration not stated),inactive,38.5%,85.5%,inactive,323,inactive
COc1ccc(/C=N/NC(=O)Nc2cccc3nsnc23)cc1OC,inactive,45.1%,46.7%,inactive,132,inactive
